Several values for one entry are separate records, joined by “and”; a condition that tells them apart may be missing. Identical values can stand only once. Inconclusive results are not listed. Where a call stands in place of a potency, no number is given. Unmarked numbers belong to inactive results. Activity calls are given as the source filed them. Calls come from the whole dose curve; as a rule, active = well fitted curve in the direction sought with a large enough effect; inconclusive = small, poorly fitted or top-dose-only effect, or another doubt; inactive = no such curve, though single readings can be large; an effect the other way counts as inactive or inconclusive.
Columns and labels:
[1] = Viability qHTS for spleen associated tyrosine kinase inhibitor (SYKi) naive MV4-11 cells (AID 1963823); note: nearly all actives have a fitted effect of over 40% in size
Method in brief: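 SYK inhibitor-naive MV4-11 cells, 500 per well, exposed to compounds for 72 hr at 37 C, 5% CO2. Viability read as CellTiter-Glo luminescence after 10 min at room temperature.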

[2] = Quantitative highthroughput screen to assess conditional lethalithy of NOMO1 cells grown in RPMI1640 with untreated serum (RPMI+s) (AID 1963876); note: nearly all actives have a fitted effect of over 35% in size
Method in brief: (§1)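 Each medium arm—HPLM with 10% dialyzed FBS, or RPMI1640 with 5 mM glucose and 10% untreated or dialyzed FBS—was screened against an 11-point, 3-fold compound titration for 48 h at 37 °C, with CellTiter-Glo luminescence as endpoint.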

[3] = Quantitative highthroughput screen to assess conditional lethalithy of NOMO1 cells grown in RPMI1640 with dialyzed fetal bovine serum (RPMI+ds) (AID 1963877); note: nearly all actives have a fitted effect of over 30% in size; for Viability: series mostly up to about 46 µM
Method in brief: as §1

[4] = Quantitative highthroughput screen to assess conditional lethalithy of NOMO1 cells grown in Human Plasma-Like Medium with dialyzed fetal bovine serum (HPLM+ds) (AID 1963878); note: nearly all actives have a fitted effect of over 35% in size
Method in brief: as §1

[5] = Quantitative highthroughput screen to assess conditional lethalithy of P12 Ichikawa cells grown in Human Plasma-Like Medium with dialyzed fetal bovine serum (HPLM+ds) (AID 1963879); details: Potency: viability; note: nearly all actives have a fitted effect of over 35% in size; for Viability: series mostly up to about 46 µM
Method in brief: as §1

[6] = Quantitative highthroughput screen to assess conditional lethalithy of P12 Ichikawa cells grown in RPMI1640 with dialyzed fetal bovine serum (RPMI+ds) (AID 1963880); details: Potency: P12-Ichikawa viability; note: nearly all actives have a fitted effect of over 35% in size
Method in brief: as §1

[7] = Quantitative highthroughput screen to assess conditional lethalithy of P12 Ichikawa cells grown in RPMI1640 with untreated serum (RPMI+s) (AID 1963881); details: Potency: viability; note: nearly all actives have a fitted effect of over 35% in size; for Viability: series mostly up to about 46 µM
Method in brief: as §1

[8] = Quantitative highthroughput screen to assess conditional lethalithy of SEM cells grown in Human Plasma-Like Medium with dialyzed fetal bovine serum (HPLM+ds) (AID 1963882); note: nearly all actives have a fitted effect of over 35% in size; for Viability: series mostly up to about 46 µM
Method in brief: as §1

[9] = Quantitative highthroughput screen to assess conditional lethalithy of SEM cells grown in RPMI1640 with unreated serum (RPMI+s) (AID 1963883); note: nearly all actives have a fitted effect of over 35% in size
Method in brief: as §1

[10] = Quantitative highthroughput screen to assess conditional lethalithy of SEM cells grown in RPMI1640 with dialyzed fetal bovine serum (RPMI+ds) (AID 1963884); note: nearly all actives have a fitted effect of over 35% in size; for Viability: series mostly up to about 46 µM
Method in brief: as §1

[11] = Cellular viability qHTS for adrenocortical cancer (ACC) cell line NCI-H295R (AID 1963990); note: nearly all actives have a fitted effect of over 60% in size
Method in brief: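 Adrenocortical carcinoma cells, suspended at 300 000 cells/mL in serum-free DMEM plus ITS, rested overnight before pin transfer of compound. After two days' incubation, ATP-dependent luminescence was recorded and curve-fitted.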

[12] = Cellular viability qHTS for adrenocortical cancer (ACC) cell line SW-13 (AID 1963989); details: SW-13 ACC cells viability, CellTiter-Glo, 48 h; activity (max response): active compounds read low; note: nearly all actives have a fitted effect of over 65% in size;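 for activity (max response): cells grown in serum-free medium with ITS supplement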
Method in brief: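 IC50 and maximal-response values come from four-parameter logistic fits of titration data. SW-13 cells in serum-free medium received compounds (up to 46 uM final) for 48 h before CellTiter-Glo luminescence.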
Potency is the fitted concentration of half-maximal effect.

Compound | Potency [1] | Potency [2] | Potency [3] | Potency [4] | Potency [5] | Potency [6] | Potency [7] | Potency [8] | Potency [9] | Potency [10] | Potency [11] | activity (max response) [12] | Potency [12]
CN(C)Cc1ccc(-c2nc3cccc4c3n2CCNC4=O)cc1 | 16.6 µM (active) | inactive | inactive | inactive | inactive | inactive | inactive | inactive | inactive | inactive | 25.1 µM (active) | – | –
COc1ccc(C2CNC(=O)C2)cc1OC1CCCC1 (stereo not drawn) | 0.525 µM (active) | inactive | inactive | inactive | inactive | inactive | inactive | inactive | inactive | inactive | inactive | 1.73% and 4.14% | –
O=C1c2cccc(O)c2C(=O)c2c(O)cc(CO)cc21 | 8.33 µM (active) | inactive | inactive | inactive | inactive | inactive | inactive | – | inactive | inactive | inactive | 13.5% | –
CC1=NN(c2ccccc2)C(=O)C1 | 11.9 µM (active) | inactive | inactive | inactive | inactive | inactive | inactive | inactive | inactive | inactive | inactive | 8.8% and -4.32% | –
O=C(CCCCCCNC(=O)c1cnc(N(c2ccccc2)c2ccccc2)nc1)NO | 2.95 µM (active) | 18.7 µM (active) | 16.6 µM (active) | 14.8 µM (active) | 6.62 µM (active) | 5.9 µM (active) | 7.43 µM (active) | 7.43 µM (active) | 5.9 µM (active) | 7430 nM (active) | 14.1 µM (active) | – | 15.8 µM (active)
C[C@@H](NC(=O)c1ncnc(N)c1Cl)c1ncc(C(=O)Nc2cc(C(F)(F)F)c(Cl)cn2)s1 | 9.2 µM (active) | inactive | inactive | 16.6 µM (active) | inactive | – | inactive | inactive | inactive | inactive | – | – | 20 µM (active)
C[C@@H](NCCCc1cccc(C(F)(F)F)c1)c1cccc2ccccc12 | 10.6 µM (active) | inactive | inactive | inactive | inactive | inactive | inactive | inactive | inactive | inactive | 5.17 µM (active) and 8.91 µM (active) | – | 20.6 µM (active) and 25.1 µM (active)
O=C(O)c1cccnc1Nc1cccc(C(F)(F)F)c1 | inactive | inactive | inactive | inactive | inactive | inactive | inactive | inactive | – | – | – | – | –
CC1(C)Cc2c(sc(NC(=S)NC(=O)c3ccccc3)c2C(=O)O)CO1 | 14.8 µM (active) | inactive | inactive | inactive | inactive | inactive | inactive | inactive | inactive | inactive | inactive | 11% | –
CCCc1nc(C)c2c(=O)[nH]c(-c3cc(S(=O)(=O)N4CCN(CC)CC4)ccc3OCC)nn12 | inactive | 9.35 µM (active) | 9.35 µM (active) | 9.35 µM (active) | 16.6 µM (active) | 9.35 µM (active) | 10.5 µM (active) | 11.8 µM (active) | 9.35 µM (active) | 7430 nM (active) | inactive | -1.6% and 3.7% | –
COc1cc([C@@H]2c3cc4c(cc3[C@H](O)[C@H]3COC(=O)[C@H]23)OCO4)cc(OC)c1OC | 26.6 nM (active) and 26.3 nM (active) | 0.0042 µM (active) | – | – | 0.0019 µM (active) | 0.0021 µM (active) | 0.0021 µM (active) | 0.0026 µM (active) | 0.0019 µM (active) | 2.6 nM (active) | 7.3 nM (active) and 50.1 nM (active) | – | 9.2 nM (active) and 44.7 nM (active)
CN(C)c1cccc(-c2c3c(=O)n(-c4ccccc4Cl)[nH]c3cc(=O)n2C)c1 | inactive | 0.933 µM (active) | – | 0.588 µM (active) | 0.831 µM (active) | 1.17 µM (active) | 1.05 µM (active) | 1.05 µM (active) | 1.05 µM (active) | 831 nM (active) | inactive | -1.86% | –
NS(=O)(=O)NCCNc1nonc1C(=Nc1ccc(F)c(Br)c1)NO | inactive | 2.63 µM (active) | 8.31 µM (active) | – | 2.34 µM (active) | 8.31 µM (active) | 5.24 µM (active) | 16.6 µM (active) | 3.31 µM (active) | – | inactive | -16.2% | –
O=C(O)C(O)Cc1ccc(O)c(O)c1 (stereo not drawn) | 17.1 µM (active) | inactive | 13.2 µM (active) | – | inactive | inactive | inactive | – | – | – | inactive | – | –
CNC(=O)c1cc(Oc2ccc(NC(=O)Nc3ccc(Cl)c(C(F)(F)F)c3)c(F)c2)ccn1 | 0.296 µM (active) | – | inactive | 3.32 µM (active) | – | inactive | – | – | 0.372 µM (active) | 332 nM (active) | 7.08 µM (active) | – | 3.98 µM (active)

From PubChem BioAssay (NCATS)
